Test results: publication PMC4336329 (PLoS ONE, 2015)
In all, about 310,000 compounds went through this assay and about 14,000 (4.5%) showed an effect of 50% or more. The effect is printed as a negative number. The list comes from a sample in which strong results are over-represented; it also holds similar structures and randomly drawn compounds.

Molecular target: human ether-à-go-go-related gene (hERG) potassium channel (human, UniProt Q12809)
Test: primary screen, population patch clamp on CHO cells stably expressing hERG; higher = less effect of the substance
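Also: peak tail current of the secondary pulse compared with the same well before compound.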

Chain of human ether-à-go-go-related gene (hERG) potassium channel (Q12809 whole entry, looked up): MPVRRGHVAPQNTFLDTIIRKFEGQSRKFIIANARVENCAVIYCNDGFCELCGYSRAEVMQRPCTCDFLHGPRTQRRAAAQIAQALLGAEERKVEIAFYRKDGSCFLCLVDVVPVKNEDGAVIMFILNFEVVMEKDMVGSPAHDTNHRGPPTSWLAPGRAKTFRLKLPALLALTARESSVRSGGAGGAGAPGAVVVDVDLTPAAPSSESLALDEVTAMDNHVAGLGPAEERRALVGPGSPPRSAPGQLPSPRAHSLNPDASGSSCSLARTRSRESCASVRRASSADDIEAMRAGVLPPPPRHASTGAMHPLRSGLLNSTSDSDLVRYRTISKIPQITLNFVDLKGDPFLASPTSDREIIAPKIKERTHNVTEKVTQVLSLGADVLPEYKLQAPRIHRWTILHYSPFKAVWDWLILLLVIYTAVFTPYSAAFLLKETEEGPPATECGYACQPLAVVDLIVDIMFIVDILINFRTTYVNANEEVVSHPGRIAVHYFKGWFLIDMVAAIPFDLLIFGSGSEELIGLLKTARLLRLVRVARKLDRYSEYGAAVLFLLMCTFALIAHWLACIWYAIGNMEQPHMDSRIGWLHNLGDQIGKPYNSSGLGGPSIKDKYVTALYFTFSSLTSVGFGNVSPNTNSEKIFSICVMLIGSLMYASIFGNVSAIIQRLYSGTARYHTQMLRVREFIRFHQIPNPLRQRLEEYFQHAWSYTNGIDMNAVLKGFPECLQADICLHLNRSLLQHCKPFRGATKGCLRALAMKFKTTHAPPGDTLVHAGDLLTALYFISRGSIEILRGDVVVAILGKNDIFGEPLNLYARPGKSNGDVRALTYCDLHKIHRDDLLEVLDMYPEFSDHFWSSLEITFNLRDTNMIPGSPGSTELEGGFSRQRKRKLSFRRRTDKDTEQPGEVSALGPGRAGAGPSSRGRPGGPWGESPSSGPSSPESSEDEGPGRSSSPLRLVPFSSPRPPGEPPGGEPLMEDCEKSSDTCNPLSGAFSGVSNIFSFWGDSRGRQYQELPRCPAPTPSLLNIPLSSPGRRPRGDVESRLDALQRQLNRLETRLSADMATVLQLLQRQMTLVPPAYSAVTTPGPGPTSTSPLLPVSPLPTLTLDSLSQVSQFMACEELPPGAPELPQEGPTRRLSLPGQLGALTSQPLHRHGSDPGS

Row | SMILES | hERG current change (%, negative = inhibition) at 10uM
1 | O=C(COC(=O)C1CC(=O)N(Cc2ccccc2)C1)Nc1ccc(Cl)cc1F (stereo not drawn) | 48%
2 | O=C(Nc1ccccc1N1CCCCC1)c1ccccc1F | -14.5%
3 | COc1cc(-c2nc(CN3CCN(c4ncccn4)CC3)c(C)o2)ccc1F | -9.65%
4 | O=C1C=C(NCc2ccccc2)C2(CCCCC2)O1 | 0.0967%
5 | CN1CCc2nc3sc(C#N)c(N)c3c(-c3cccs3)c2C1 | -56.8%
6 | CSc1ccc(CN(C)CC(=O)N(C)CC(=O)Nc2ccccc2Br)cc1 | -56.9%
7 | CCn1c(SCc2cc(=O)[nH]c3ccccc23)nnc1C1CC1 | 8.48%
8 | O=C(CN1CCN(C(=O)c2ccco2)CC1)Nc1cccc([N+](=O)[O-])c1 | -49.1%
9 | Cc1[nH]c2ccccc2c1C(=O)CN1CC=C(c2ccccc2)CC1 | -52.4%
10 | O=C(Nc1cccc(S(=O)(=O)N2CCOCC2)c1)C1=NN(c2ccccc2)C(=O)CC1 | -42.9%
11 | CC12CCC(C/C1=N\OC(=O)c1c(F)cccc1F)C2(C)C (stereo not drawn) | -0.495%
12 | COc1cc(-c2nc(-c3cccc(C)c3)no2)cc(OC)c1OC | 0.668%
13 | CC(C)CCN1CCN(Cc2ccc3nsnc3c2)CC1CCO (stereo not drawn) | -42.6%
14 | CCOc1ccc(-c2cnc3n2CCC3)cc1.Cl | -18.3%
15 | CCCS(=O)(=O)N1CCCC(C(=O)NCc2ccc(C)cc2)C1 (stereo not drawn) | 4.91%
16 | COc1ccc(-n2c(N)c(C(=O)NCc3ccco3)c3nc4ccccc4nc32)c(OC)c1 | 0.913%
17 | CC(C)C[C@@H](C(=O)N[C@@H](C(=O)O)c1ccccc1)N1C(=O)N2CCc3c([nH]c4ccccc34)[C@@]2(C)C1=O | -6.67%
18 | COCCNCC1C(Oc2ccc(Cl)cc2)C(=O)N1c1ccccc1C.Cl (stereo not drawn) | -8.44%
19 | CO/N=C/c1ccc(N2CCN(C(=O)c3cccc(C(F)(F)F)c3)CC2)c([N+](=O)[O-])c1 | -43.5%
20 | COc1ccc(S(=O)(=O)NCC2CCCN(C(=O)CCSC)C2)cc1 (stereo not drawn) | 18%
21 | Cn1c(N2CCNCC2)nc2ccccc21 | -15.7%
22 | CCCCNC(=S)N(C)/N=C/c1ccc2c(c1)OCO2 | -50.1%
23 | COC(=O)C1=C(N)Oc2cc(C)n(CCc3ccccc3)c(=O)c2C1c1cccnc1 (stereo not drawn) | -25.9%
24 | COc1cc(OC)c(CN2CCCN(C)CC2)cc1Br | 18.1%
